The source of these data is publication PMC7862700, “An all-to-all approach to the identification of sequence-specific readers for epigenetic DNA modifications on cytosine”.

Common to all, as to assay: DAPPL (digital affinity profiling via proximity ligation, sequencing); 10 mM Tris-HCl pH 7.5, 50 mM NaCl, 1 mM DTT, 4% glycerol, room temperature, 30 min; GST-TFs on glutathione beads, 16-mer random dsDNA library, 0.1% formaldehyde crosslink after washing; high values mean tight binding
For assay [1], the target named is T1, FEV (Homo sapiens, UniProt Q99581 1-238).
T1 sequence: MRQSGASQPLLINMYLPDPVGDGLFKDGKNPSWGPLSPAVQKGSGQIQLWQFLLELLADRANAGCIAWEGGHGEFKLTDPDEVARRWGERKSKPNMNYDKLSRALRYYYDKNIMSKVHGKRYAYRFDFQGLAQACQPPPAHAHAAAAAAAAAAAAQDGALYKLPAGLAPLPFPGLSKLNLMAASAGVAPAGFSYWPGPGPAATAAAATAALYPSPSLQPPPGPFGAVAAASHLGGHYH
Conditions: protein: recombinant; tags: N-terminal GST; dsDNA, one strand shown. The method, boiled down:
(§1)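 Pools were built from human transcription factors expressed in yeast as GST fusions, captured on glutathione beads and DNA-barcoded, along with a tag-only sample. Incubation with 200 nmole of a 16-mer random double-stranded DNA library lasted 30 min at room temperature in Tris/NaCl/DTT/glycerol buffer, and was followed by washing, 0.1% formaldehyde crosslinking, proximity ligation, PCR amplification and Illumina NextSeq500 sequencing. Binding signal is the quotient of each hexamer's read frequency for a factor and its frequency for the tag-only sample.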

Assay [2] concerns the target ETV5 (Homo sapiens, UniProt P41161 1-510). Conditions: protein: recombinant; tags: N-terminal GST; dsDNA, one strand shown. An outline of the steps:
as §1

The target of assay [3] is HSF1 (Homo sapiens, UniProt Q00613 1-529). Conditions: protein: recombinant; tags: N-terminal GST; chain copies: 3; dsDNA, one strand shown. An outline of the steps:
as §1

The target of assay [4] is T2, SPIC (Homo sapiens, UniProt Q8N5J4 1-248).
T2 sequence: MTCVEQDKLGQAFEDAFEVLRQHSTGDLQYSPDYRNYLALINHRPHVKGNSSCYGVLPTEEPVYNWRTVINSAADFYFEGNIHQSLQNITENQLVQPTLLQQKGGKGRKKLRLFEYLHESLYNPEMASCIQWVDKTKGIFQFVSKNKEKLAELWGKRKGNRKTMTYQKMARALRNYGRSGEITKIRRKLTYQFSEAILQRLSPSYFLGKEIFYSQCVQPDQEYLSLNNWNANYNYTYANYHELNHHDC
To be noted: protein: recombinant; tags: N-terminal GST; dsDNA, one strand shown. The method, boiled down:
as §1

Assay [5] deals with ELF4 (Homo sapiens, UniProt Q99607 1-663). To be noted: protein: recombinant; tags: N-terminal GST; dsDNA, one strand shown. An outline of the steps:
as §1

Assay [6] concerns the target T3, ELK4 (Homo sapiens, UniProt P28324-2 1-405).
T3 sequence: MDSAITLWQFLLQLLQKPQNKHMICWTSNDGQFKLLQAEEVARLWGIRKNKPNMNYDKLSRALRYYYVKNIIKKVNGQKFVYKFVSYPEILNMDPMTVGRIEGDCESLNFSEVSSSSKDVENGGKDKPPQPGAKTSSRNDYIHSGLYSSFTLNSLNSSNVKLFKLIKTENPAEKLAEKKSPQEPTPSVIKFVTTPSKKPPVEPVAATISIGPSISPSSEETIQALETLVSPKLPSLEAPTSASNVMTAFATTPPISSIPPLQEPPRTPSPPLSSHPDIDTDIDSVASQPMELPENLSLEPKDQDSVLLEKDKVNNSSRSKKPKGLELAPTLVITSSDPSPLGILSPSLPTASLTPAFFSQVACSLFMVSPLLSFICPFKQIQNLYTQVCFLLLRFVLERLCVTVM
To be noted: protein: recombinant; tags: N-terminal GST; dsDNA, one strand shown. The method, boiled down: as §1

For assay [7], the target named is T4, ETV2 (Homo sapiens, UniProt O00321 1-342).
T4 sequence: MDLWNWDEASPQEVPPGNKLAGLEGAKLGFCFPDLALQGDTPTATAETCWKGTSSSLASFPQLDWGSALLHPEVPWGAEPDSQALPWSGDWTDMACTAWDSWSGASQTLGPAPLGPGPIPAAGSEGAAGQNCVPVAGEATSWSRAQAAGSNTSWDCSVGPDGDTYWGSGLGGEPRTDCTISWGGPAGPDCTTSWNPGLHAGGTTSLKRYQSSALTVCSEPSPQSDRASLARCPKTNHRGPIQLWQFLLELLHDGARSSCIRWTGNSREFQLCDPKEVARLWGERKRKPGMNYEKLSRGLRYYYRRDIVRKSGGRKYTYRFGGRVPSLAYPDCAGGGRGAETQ
Conditions: protein: recombinant; tags: N-terminal GST; dsDNA, one strand shown. An outline of the steps: as §1

The target in assay [8] is T5, ELF3 (Homo sapiens, UniProt P78545 1-371).
T5 sequence: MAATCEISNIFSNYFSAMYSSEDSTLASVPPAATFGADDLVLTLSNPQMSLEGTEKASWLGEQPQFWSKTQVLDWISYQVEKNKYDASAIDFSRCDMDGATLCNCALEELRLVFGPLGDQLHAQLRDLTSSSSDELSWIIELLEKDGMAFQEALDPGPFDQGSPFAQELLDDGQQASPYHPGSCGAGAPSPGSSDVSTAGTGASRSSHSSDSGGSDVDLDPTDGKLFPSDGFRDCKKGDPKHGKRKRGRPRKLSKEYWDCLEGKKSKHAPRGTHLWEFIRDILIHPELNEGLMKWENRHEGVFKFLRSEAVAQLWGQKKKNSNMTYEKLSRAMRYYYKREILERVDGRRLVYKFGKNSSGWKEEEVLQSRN
To be noted: protein: recombinant; tags: N-terminal GST; dsDNA, one strand shown. An outline of the steps: as §1

The target of assay [9] is CRX (Homo sapiens, UniProt O43186 1-299). Conditions: protein: recombinant; tags: N-terminal GST; dsDNA, one strand shown. An outline of the steps:
as §1

In assay [10] the target is ETV1 (Homo sapiens, UniProt P50549 1-477). To be noted: protein: recombinant; tags: N-terminal GST; dsDNA, one strand shown. The method, boiled down: as §1
Sequence of ETV1 (P50549 whole entry): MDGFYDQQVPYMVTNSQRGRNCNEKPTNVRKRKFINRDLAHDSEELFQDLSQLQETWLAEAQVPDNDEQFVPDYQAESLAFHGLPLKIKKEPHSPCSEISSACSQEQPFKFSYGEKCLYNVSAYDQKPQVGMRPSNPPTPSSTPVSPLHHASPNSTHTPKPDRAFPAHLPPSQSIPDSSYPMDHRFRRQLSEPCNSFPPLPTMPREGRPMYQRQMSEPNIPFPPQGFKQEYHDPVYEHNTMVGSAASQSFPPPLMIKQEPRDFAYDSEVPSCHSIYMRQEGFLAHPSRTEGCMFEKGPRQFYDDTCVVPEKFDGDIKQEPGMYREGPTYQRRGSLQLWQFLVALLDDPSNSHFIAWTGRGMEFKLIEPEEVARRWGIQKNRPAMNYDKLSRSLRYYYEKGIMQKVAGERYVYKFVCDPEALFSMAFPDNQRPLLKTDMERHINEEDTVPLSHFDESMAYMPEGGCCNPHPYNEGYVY

Sequence of HSF1 (Q00613 whole entry): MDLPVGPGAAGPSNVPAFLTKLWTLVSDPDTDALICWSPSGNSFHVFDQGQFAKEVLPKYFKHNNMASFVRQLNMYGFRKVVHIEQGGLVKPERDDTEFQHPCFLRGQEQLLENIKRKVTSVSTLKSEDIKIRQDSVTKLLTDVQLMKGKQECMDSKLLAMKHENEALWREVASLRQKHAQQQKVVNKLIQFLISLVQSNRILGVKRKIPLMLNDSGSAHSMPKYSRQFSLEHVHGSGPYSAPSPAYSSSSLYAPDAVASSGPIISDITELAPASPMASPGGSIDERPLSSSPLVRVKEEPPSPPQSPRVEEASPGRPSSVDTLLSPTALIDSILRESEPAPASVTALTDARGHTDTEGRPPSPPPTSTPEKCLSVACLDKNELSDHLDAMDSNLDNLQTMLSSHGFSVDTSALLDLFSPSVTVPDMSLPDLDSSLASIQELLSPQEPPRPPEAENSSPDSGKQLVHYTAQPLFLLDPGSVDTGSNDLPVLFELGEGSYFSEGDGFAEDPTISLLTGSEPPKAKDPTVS
Sequence of ELF4 (Q99607 whole entry): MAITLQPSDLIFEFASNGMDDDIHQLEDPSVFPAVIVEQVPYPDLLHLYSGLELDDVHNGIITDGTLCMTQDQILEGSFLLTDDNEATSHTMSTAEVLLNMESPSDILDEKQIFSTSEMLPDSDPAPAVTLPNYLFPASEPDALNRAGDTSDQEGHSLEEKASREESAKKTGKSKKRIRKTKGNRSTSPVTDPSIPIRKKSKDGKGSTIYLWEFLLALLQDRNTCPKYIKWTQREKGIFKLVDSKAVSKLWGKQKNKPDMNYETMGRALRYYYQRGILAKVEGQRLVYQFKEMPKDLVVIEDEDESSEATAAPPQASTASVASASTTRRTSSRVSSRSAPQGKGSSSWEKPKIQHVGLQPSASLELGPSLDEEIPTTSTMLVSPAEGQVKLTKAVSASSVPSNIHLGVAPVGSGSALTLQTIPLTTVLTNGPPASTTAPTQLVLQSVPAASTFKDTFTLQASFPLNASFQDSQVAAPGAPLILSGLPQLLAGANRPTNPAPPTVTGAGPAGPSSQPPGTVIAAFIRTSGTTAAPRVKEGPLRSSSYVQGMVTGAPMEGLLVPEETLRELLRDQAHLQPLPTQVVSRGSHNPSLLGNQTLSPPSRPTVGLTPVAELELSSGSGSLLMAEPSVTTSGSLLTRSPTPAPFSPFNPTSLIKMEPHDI
Sequence of ETV5 (P41161 whole entry): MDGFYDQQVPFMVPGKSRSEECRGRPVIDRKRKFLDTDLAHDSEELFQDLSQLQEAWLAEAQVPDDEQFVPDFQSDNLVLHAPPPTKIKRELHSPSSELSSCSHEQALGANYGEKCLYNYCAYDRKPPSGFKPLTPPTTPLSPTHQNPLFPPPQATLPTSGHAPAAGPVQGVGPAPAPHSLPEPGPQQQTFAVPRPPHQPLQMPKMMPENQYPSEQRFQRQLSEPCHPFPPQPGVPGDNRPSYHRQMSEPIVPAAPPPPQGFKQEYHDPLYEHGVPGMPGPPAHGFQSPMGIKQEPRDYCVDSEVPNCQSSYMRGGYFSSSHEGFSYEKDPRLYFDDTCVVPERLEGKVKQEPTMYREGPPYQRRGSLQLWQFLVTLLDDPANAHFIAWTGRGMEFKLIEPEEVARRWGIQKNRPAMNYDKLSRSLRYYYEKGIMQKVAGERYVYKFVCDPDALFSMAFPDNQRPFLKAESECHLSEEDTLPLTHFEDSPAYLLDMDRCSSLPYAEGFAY
Sequence of CRX (O43186 whole entry): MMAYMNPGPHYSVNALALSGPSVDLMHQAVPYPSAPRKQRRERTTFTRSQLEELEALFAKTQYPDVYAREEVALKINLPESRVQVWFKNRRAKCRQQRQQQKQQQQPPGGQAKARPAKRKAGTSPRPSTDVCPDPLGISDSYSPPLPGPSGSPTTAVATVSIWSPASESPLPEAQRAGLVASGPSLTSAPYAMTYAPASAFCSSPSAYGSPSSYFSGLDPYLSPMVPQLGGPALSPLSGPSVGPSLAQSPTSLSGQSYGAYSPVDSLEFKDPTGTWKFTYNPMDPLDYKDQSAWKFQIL

In the case of CTAATT, the binding signal is 1.35 fold enrichment (6-mer frequency, TF over GST control) in [1]; 1.28 fold enrichment (6-mer frequency, TF over GST control) in assay [2]; 1.47 fold enrichment (6-mer frequency, TF over GST control) in [3]; 1.46 fold enrichment (6-mer frequency, TF over GST control) in assay [4]; 1.38 fold enrichment (6-mer frequency, TF over GST control) in assay [5]; 1.27 fold enrichment (6-mer frequency, TF over GST control) in [6]. The binding signal in assay [7] was 1.57 fold enrichment (6-mer frequency, TF over GST control); in assay [8] it was 1.48 fold enrichment (6-mer frequency, TF over GST control); in assay [9] it was 2.09 fold enrichment (6-mer frequency, TF over GST control); in assay [10] it was 1.26 fold enrichment (6-mer frequency, TF over GST control).
As for ATGCGC, the binding signal in assay [1] was 1.17 fold enrichment (6-mer frequency, TF over GST control); in assay [2] it was 1.07 fold enrichment (6-mer frequency, TF over GST control); in [3], 1.27 fold enrichment (6-mer frequency, TF over GST control); in assay [4], 1.13 fold enrichment (6-mer frequency, TF over GST control); in assay [5] it was 1.22 fold enrichment (6-mer frequency, TF over GST control); in [6], 1.28 fold enrichment (6-mer frequency, TF over GST control). The binding signal is 1.1 fold enrichment (6-mer frequency, TF over GST control) in [7]; 1.1 fold enrichment (6-mer frequency, TF over GST control) in assay [8]; 1.14 fold enrichment (6-mer frequency, TF over GST control) in assay [9]; 1.16 fold enrichment (6-mer frequency, TF over GST control) in assay [10].
As to CCTCCC, the binding signal in [1] is 1.59 fold enrichment (6-mer frequency, TF over GST control); in assay [2], 1.55 fold enrichment (6-mer frequency, TF over GST control); in assay [3] it was 1.12 fold enrichment (6-mer frequency, TF over GST control); in assay [4], 1.65 fold enrichment (6-mer frequency, TF over GST control); in [5] it was 1.66 fold enrichment (6-mer frequency, TF over GST control); in assay [6] it was 1.3 fold enrichment (6-mer frequency, TF over GST control). The binding signal in [7] was 1.71 fold enrichment (6-mer frequency, TF over GST control); in [8], 1.36 fold enrichment (6-mer frequency, TF over GST control); in assay [9], 1.21 fold enrichment (6-mer frequency, TF over GST control); in assay [10], 1.36 fold enrichment (6-mer frequency, TF over GST control).
As for TTCAGC, the binding signal in [1] was 1.25 fold enrichment (6-mer frequency, TF over GST control); in assay [2] it was 1.22 fold enrichment (6-mer frequency, TF over GST control); in [3], 1.04 fold enrichment (6-mer frequency, TF over GST control); in assay [4], 1.16 fold enrichment (6-mer frequency, TF over GST control); in assay [5], 1.28 fold enrichment (6-mer frequency, TF over GST control); in assay [6], 1.23 fold enrichment (6-mer frequency, TF over GST control). For the same sequence, the binding signal was 1.14 fold enrichment (6-mer frequency, TF over GST control) in [7]; 1.27 fold enrichment (6-mer frequency, TF over GST control) in assay [8]; 1.19 fold enrichment (6-mer frequency, TF over GST control) in assay [9]; 1.3 fold enrichment (6-mer frequency, TF over GST control) in assay [10].
Regarding GATGTT, the binding signal in [1] is 1.22 fold enrichment (6-mer frequency, TF over GST control); in [2], 1.31 fold enrichment (6-mer frequency, TF over GST control); in assay [3] it was 1.18 fold enrichment (6-mer frequency, TF over GST control); in assay [4] it was 1.39 fold enrichment (6-mer frequency, TF over GST control); in assay [5], 1.22 fold enrichment (6-mer frequency, TF over GST control); in assay [6], 1.16 fold enrichment (6-mer frequency, TF over GST control). The binding signal in assay [7] is 1.21 fold enrichment (6-mer frequency, TF over GST control); in [8], 1.22 fold enrichment (6-mer frequency, TF over GST control); in [9] it was 1.08 fold enrichment (6-mer frequency, TF over GST control); in assay [10] it was 1.25 fold enrichment (6-mer frequency, TF over GST control).
As for TTTCCC, the binding signal in assay [1] was 1.61 fold enrichment (6-mer frequency, TF over GST control); in [2], 1.93 fold enrichment (6-mer frequency, TF over GST control); in assay [3], 1.57 fold enrichment (6-mer frequency, TF over GST control); in assay [4], 1.87 fold enrichment (6-mer frequency, TF over GST control); in assay [5], 1.77 fold enrichment (6-mer frequency, TF over GST control); in assay [6], 1.47 fold enrichment (6-mer frequency, TF over GST control). Also, the binding signal in assay [7] is 1.58 fold enrichment (6-mer frequency, TF over GST control); in [8], 1.43 fold enrichment (6-mer frequency, TF over GST control); in assay [9], 1.43 fold enrichment (6-mer frequency, TF over GST control); in assay [10], 1.6 fold enrichment (6-mer frequency, TF over GST control).
As for CATCCT, the binding signal in assay [1] is 1.59 fold enrichment (6-mer frequency, TF over GST control); in assay [2] it was 1.63 fold enrichment (6-mer frequency, TF over GST control); in [3], 1.12 fold enrichment (6-mer frequency, TF over GST control); in assay [4], 1.63 fold enrichment (6-mer frequency, TF over GST control); in assay [5] it was 1.62 fold enrichment (6-mer frequency, TF over GST control); in assay [6], 1.51 fold enrichment (6-mer frequency, TF over GST control). Besides, the binding signal is 1.63 fold enrichment (6-mer frequency, TF over GST control) in assay [7]; 1.59 fold enrichment (6-mer frequency, TF over GST control) in assay [8]; 1.21 fold enrichment (6-mer frequency, TF over GST control) in assay [9]; 1.55 fold enrichment (6-mer frequency, TF over GST control) in assay [10].
